PLCg1 inh = blocks human PLC-gamma1 enzyme activity | purified PLC-gamma1, fluorogenic substrate, fluorescence | inhibition, % at 12.2 µM | P19174 | AID 720700 | 370,000 compounds, 0.84% hits; in the data active means inhibition above about 9.5%
HIF activator = HIF pathway transcriptional activation. activation, % at 7.5 µM (by protocol). U2OS HRE-luciferase reporter, luminescence; normalized: DMSO 0%, desferrioxamine 100%. 300,000 compounds, 0.32% hits;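 active means mean activation of at least 10% of the iron chelator positive control signal, with at least half of replicates also reaching 10%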
AHR activator = activates the human aryl hydrocarbon receptor; 320,000 compounds, 2.5% hits; AHR-responsive luciferase reporter cells, luminescence; P35869; activation, % at 5 µM; in the data active means activation above about 47%
HGIII-sPLA2 inh = Inhibits HGIII-sPLA2 liposome hydrolysis, primary screen; Q9NZ20; 370,000 compounds, 0.56% hits; QFRET BODIPY PC-A2 liposome hydrolysis, fluorescence; inhibition, % at 12.2 µM;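 active means inhibition above mean plus 3 SD of compounds lying within the high and low control bounds, cut at about 19% in these data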
Target sequence (Q9NZ20 whole entry, looked up): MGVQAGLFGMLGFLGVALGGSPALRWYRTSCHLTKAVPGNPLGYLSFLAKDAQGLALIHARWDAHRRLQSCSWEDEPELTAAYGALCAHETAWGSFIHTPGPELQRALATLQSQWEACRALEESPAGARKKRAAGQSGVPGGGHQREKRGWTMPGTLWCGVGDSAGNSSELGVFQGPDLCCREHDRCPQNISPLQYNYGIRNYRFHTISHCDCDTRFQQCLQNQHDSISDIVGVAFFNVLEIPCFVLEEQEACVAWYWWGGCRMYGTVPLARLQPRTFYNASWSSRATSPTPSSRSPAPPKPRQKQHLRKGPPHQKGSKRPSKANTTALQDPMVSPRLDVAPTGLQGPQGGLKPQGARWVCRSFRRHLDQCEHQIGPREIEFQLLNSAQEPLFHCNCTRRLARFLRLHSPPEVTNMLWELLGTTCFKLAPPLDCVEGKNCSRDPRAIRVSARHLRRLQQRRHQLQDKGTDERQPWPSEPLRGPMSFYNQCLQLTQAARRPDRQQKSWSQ
PLCb3 inh = inhibitors of human phospholipase C beta3; Q01970; Purified PLC-beta3, fluorogenic substrate, fluorescence; inhibition, % at 12.2 µM; 370,000 compounds, 0.18% hits; AID 720704; in the data active means inhibition above about 11%
Yeast superoxide = lowers age-related superoxide in aged yeast cells | S. cerevisiae aged cells, superoxide DHE fluorescence; hits give low values | superoxide response (% of plate mean), % at 10 µM | 330,000 compounds, 0.18% hits | AID 2690;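 active means superoxide response under a set limit, about three screen SD below normal, cut at about 65% in these data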;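 further: yeast aged for seven days with compound at 30 °C before DHE staining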
A number is an active result; . = inactive; / = no result given; ! = not active in a repeat. Hits are enriched below; roughly 3.9% of the tested compounds scored in any of these assays.

SMILES	PLCg1 inh	HIF activator	AHR activator	HGIII-sPLA2 inh	PLCb3 inh	Yeast superoxide
Cc1ccc2[nH]c(C(=O)Nc3ccc(F)cc3)cc2c1	.	.	.	.	.	.
CS(=O)(=O)N1CCC(C(=O)NCc2ccncc2)CC1	.	.	.	.	.	.
COc1ccccc1N=Nc1ccc(O)c2ncccc12	.	11	51	.	.	.
COc1ccc(N(CC(=O)Nc2cccc(C)c2)S(=O)(=O)c2c(C)n[nH]c2C)cc1	.	.	.	.	.	.
CC1CCN(c2ccc(C(=O)O)cc2NS(=O)(=O)c2ccccc2[N+](=O)[O-])CC1	.	/	/	.	.	/
O=S1(=O)c2ccc(N3CCSCC3)cc2Oc2ccccc2CN1Cc1cn(Cc2ccc(F)cc2)nn1	.	/	/	.	.	/
N#Cc1nc(-c2ccco2)oc1NCCCn1ccnc1	.	.	70.1	.	.	.
CCOC(=O)N(C)[C@H]1C[C@H]2c3cc(-c4ccccc4C)ccc3CCN2C[C@H]1[C@H](C)O	.	/	/	.	.	/
COC(=O)Cc1cc(=O)[nH]c(Nc2nc3ccccc3o2)n1	.	.	.	.	.	.
CCCN1CNC(=S)N(c2ccccc2OCC)C1	.	.	.	.	.	.
O=c1oc2cc(OCc3ccc(F)cc3F)ccc2cc1-c1ccc2ccccc2n1	/	.	97	/	/	.
COc1ccccc1C(=O)Nc1ccccc1SC	.	.	55.3	.	.	.
CCOC(=O)C1=CCC(c2ccc(C#N)cc2)N(S(=O)(=O)c2ccc(C)cc2)C1 (configuration not stated)	.	/	/	.	.	/
COc1ccc(-c2cc3nc(C)cc(C)n3n2)cc1	.	.	.	.	.	.
COc1cc(NC(=O)c2ccco2)c(C(=O)OCC(=O)c2c[nH]c3ccccc23)cc1OC	.	.	55	.	.	.
CN1c2ccccc2C(O)=C(C(=S)Nc2ccc(F)c(Cl)c2)S1(=O)=O	.	.	51.5	.	.	.
NC(=O)c1oc2ccccc2c1NC(=O)c1ccccc1	.	.	68.8	.	.	.
O=C(O)C1=NN(c2cc(Cl)c(S(=O)(=O)O)cc2Cl)C(=O)C1	15	/	/	.	.	/
CCCCN1C(=O)C2(NNc3ccccc3O2)c2ccccc21 (configuration not stated)	.	.	69	.	.	.
COc1c2occc2c(OC(C)=O)c2c(=O)cc(C)oc12	.	.	54.0	.	.	.
Cc1cnc(NC(=O)c2cc3c(C)nn(-c4ccccc4)c3s2)s1	.	.	61	.	.	.
O=C(Nc1ccccc1O)c1ccc(NS(=O)(=O)c2cccc3cccnc23)cc1	.	127	.	.	.	.
COCc1cc(CN2CCCC2)c(O)c2ncccc12	.	.	.	.	.	.
COc1cc(SC)ccc1C(=O)Nc1ccc(C)cc1C	.	10.4	.	.	.	.
CC(C)C[C@@H](CN1CCC[C@H]1CN1C(=O)C(=O)NC[C@@H]1Cc1ccccc1)N1C[C@H](Cc2ccc(O)cc2)N(CC2CCCCC2)C(=O)C1=O	.	/	/	.	.	/
SMILES	PLCg1 inh	HIF activator	AHR activator	HGIII-sPLA2 inh	PLCb3 inh	Yeast superoxide
CCCCOC(=O)CCc1n[nH]c(=O)[nH]c1=O	.	.	.	.	.	.
OC(c1ccccc1)(c1ccccc1)C1CCN(CCCOc2ccc(F)cc2)CC1	11!	/	/	.	.	/
O=C(NCCCn1ccnc1)c1nc(Cn2cc(Br)cn2)no1	.	.	.	.	.	.
COc1cccc(C(=O)Nc2cc(C(F)(F)F)ccc2Cl)c1	.	.	59.5	.	.	.
CCn1c(O)c(/C=C2\C=Nc3ccccc32)sc1=O	.	.	75.6	.	.	.
Cc1onc(-c2ccccc2)c1NC(=O)N(CCC(=O)O)Cc1ccccc1	.	.	.	.	.	.
COc1ccccc1/C=C/C(=O)c1cc(Br)ccc1OC(=O)c1ccco1	.	.	74	.	.	.
Oc1ccc(CN2CCc3ccccc3C2)c2cccnc12	.	158.8	.	.	.	.
COc1ccc(/C=N/n2cnnc2SCCO)cc1OC	.	.	.	.	.	.
O=C(Nc1cccc(-n2cnnn2)c1)c1ccc(C(F)(F)F)cc1	.	/	69	.	.	.
C(=N\n1cnnc1)/c1cccc(OCCOc2ccccc2)c1	.	.	64.0	.	.	.
CCOc1cc(-c2ccc(N)c(OCC)c2)ccc1N	.	.	49.8	.	.	.
CCCCNC(=O)C[C@H]1C[C@@]2(C(=O)OC)C(=C[C@H](C(C)(C)C)O[C@@H]2C)N(CCc2ccc(OC)c(OC)c2)C1=O	.	/	/	.	.	/
CC(=O)Nc1nccc(-c2cc(-c3ccccc3)no2)n1	/	.	50	/	/	.
O=C(Nc1ccc(F)cc1)c1cccnn1	.	.	51	.	.	.
O=C(Nc1ccc(NC(=S)NC(=O)c2cccs2)cc1)c1ccccc1	.	.	.	.	.	.
CC1=C(C(=O)OCCC(C)C)C(c2ccc3c(c2)OCO3)NC(=O)N1 (configuration not stated)	.	.	/	.	.	.
Oc1ccccc1-c1cc(-c2ccccc2)no1	.	.	.	.	.	.
CC1CN2C(c3ccc([N+](=O)[O-])cc3)=CSC2=N1 (configuration not stated)	.	.	.	.	.	.
O=[N+]([O-])c1cccc(-c2nc(-c3cccs3)c(-c3cccs3)[nH]2)c1	.	.	63	.	.	.
CCC(=O)Nc1nc(C)c(-c2csc(Nc3ccc(C(=O)O)cc3)n2)s1	.	.	/	.	.	/
Oc1ccc(Cl)cc1/C=C/c1ccc2cccc(O)c2n1	.	.	/	.	.	/
CCC(C)c1ccc(Nc2ncccc2C#N)cc1 (configuration not stated)	.	.	61.4	.	.	.
COc1cc([N+](=O)[O-])ccc1NC(=O)CSc1nc2ccccc2n1-c1ccccc1	.	.	61	.	.	.
NC(=O)N/N=C/c1ccccc1OCc1cccc2ccccc12	.	.	.	.	.	.
Fc1cccc(Cl)c1CSc1nnc2ccccn12	.	.	.	.	.	.
COc1ccc2oc(=O)c(C(=O)NC3CCCCCC3)cc2c1	.	9.9	.	.	.	.
